Here are results for one molecule from ChEMBL document CHEMBL2218924, “A broad activity screen in support of a chemogenomic map for kinase signalling research and drug discovery” (Biochem J, 2013).

The target in assay [1] is Tyrosine-protein kinase SYK (Homo sapiens) (UniProt P43405). The following applies: at 10 µM.
Assay [2] has as its target T1, Mitogen-activated protein kinase kinase kinase 7 (Homo sapiens) (UniProt O43318).
T1 sequence (whole entry): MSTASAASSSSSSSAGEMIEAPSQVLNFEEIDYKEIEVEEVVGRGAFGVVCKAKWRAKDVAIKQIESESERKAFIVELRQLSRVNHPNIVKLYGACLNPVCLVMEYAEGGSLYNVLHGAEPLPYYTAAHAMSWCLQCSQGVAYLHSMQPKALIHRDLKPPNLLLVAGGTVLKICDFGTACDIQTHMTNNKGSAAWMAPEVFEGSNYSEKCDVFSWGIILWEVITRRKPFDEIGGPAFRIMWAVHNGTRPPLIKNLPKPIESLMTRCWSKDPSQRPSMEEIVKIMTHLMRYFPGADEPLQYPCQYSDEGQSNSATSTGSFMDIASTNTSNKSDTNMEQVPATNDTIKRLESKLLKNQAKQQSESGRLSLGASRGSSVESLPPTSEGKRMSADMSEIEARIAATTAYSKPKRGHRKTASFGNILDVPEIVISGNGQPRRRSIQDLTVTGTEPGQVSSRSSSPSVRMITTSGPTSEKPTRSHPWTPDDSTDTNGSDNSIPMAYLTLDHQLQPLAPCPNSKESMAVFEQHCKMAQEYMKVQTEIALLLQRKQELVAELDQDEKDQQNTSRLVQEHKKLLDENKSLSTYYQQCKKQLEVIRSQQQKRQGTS
The conditions noted are these: at 1 µM.

Assay [3] addresses T1, Mitogen-activated protein kinase kinase kinase 7 (Homo sapiens). The following applies: at 10 µM.
The target in assay [4] is T2, Serine/threonine-protein kinase TAO1 (Homo sapiens) (UniProt Q7L7X3).
T2 sequence (whole entry): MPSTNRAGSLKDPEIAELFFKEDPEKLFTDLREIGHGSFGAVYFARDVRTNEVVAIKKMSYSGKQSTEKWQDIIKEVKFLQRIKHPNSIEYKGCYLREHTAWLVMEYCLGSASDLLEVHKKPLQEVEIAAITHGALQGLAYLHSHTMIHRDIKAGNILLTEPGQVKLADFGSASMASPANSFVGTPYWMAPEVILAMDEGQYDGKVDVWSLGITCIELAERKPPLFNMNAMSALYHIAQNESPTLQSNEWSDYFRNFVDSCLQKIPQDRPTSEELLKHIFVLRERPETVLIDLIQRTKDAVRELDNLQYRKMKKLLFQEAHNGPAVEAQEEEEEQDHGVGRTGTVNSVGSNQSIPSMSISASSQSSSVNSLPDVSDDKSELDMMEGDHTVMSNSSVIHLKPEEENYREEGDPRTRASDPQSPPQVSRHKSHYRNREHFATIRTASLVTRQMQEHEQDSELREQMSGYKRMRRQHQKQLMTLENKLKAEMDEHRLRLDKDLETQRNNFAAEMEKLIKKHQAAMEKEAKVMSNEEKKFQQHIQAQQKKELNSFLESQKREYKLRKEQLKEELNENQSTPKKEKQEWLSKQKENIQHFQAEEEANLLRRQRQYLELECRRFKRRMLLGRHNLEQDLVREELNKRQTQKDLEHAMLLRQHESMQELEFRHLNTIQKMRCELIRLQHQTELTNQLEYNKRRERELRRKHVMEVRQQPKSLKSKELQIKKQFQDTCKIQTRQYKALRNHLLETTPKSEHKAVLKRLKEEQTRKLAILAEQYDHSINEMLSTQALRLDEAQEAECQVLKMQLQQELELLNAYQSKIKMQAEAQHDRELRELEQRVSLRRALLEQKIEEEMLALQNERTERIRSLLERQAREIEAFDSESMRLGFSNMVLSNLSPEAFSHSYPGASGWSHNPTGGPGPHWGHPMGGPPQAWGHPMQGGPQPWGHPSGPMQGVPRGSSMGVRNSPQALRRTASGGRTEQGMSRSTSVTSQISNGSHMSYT
The conditions noted are these: at 10 µM.

The target in assay [5] is T3, Serine/threonine-protein kinase TAO2 (Homo sapiens) (UniProt Q9UL54).
T3 sequence (whole entry): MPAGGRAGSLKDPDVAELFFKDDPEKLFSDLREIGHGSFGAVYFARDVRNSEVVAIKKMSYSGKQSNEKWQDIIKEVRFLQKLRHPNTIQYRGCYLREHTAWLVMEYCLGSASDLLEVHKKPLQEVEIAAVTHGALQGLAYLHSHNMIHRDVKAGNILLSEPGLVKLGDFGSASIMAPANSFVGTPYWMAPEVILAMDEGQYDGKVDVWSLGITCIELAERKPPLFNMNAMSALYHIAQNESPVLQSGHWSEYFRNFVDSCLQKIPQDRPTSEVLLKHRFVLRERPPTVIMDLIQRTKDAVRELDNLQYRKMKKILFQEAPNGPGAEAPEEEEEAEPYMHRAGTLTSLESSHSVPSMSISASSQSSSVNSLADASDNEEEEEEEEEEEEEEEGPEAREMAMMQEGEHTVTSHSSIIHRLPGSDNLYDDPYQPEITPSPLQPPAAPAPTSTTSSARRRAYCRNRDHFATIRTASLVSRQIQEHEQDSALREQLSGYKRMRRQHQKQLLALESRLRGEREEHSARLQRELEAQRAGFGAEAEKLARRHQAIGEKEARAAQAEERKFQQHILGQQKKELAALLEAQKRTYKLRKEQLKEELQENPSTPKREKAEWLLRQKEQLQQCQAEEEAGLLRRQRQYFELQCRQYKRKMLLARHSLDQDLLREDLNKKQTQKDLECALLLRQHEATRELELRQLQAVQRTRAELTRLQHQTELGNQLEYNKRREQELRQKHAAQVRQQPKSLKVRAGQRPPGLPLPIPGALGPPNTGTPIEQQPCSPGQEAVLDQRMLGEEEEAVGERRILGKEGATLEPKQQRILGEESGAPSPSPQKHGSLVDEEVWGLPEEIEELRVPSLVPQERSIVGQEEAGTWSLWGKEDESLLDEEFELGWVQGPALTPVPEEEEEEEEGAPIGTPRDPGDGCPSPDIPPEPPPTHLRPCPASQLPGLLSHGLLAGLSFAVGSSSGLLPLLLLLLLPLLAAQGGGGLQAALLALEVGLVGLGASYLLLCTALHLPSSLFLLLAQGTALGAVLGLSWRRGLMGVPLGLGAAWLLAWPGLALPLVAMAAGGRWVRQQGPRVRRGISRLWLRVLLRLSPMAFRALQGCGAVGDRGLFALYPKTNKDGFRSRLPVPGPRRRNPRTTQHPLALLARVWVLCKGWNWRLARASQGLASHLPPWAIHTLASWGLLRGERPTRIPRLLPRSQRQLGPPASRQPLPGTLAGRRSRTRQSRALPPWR
The following applies: at 10 µM.

Assay [6] addresses T4, Serine/threonine-protein kinase TAO3 (Homo sapiens) (UniProt Q9H2K8).
T4 sequence (whole entry): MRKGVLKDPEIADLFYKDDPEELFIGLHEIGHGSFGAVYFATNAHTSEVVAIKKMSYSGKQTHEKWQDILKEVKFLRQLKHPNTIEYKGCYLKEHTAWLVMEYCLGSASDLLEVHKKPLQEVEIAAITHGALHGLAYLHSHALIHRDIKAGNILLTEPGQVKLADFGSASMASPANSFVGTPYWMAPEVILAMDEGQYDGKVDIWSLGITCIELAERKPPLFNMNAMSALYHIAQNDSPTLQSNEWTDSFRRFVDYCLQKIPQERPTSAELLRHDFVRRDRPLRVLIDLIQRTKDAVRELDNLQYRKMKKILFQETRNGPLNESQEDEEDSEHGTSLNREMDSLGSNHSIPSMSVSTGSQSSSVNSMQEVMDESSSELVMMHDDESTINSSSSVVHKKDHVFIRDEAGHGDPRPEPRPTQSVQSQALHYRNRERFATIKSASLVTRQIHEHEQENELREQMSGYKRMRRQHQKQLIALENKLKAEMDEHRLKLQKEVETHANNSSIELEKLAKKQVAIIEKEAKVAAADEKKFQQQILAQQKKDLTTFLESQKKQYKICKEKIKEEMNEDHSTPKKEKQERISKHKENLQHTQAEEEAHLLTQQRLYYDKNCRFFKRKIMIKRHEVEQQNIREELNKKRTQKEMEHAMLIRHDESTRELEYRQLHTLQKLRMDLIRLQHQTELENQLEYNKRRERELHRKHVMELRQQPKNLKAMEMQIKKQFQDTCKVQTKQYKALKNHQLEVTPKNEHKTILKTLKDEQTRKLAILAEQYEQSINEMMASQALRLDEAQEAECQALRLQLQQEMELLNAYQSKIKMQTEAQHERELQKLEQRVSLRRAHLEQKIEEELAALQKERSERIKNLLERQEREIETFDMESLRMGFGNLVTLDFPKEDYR
The following applies: at 10 µM.

Assay [7] deals with T5, Serine/threonine-protein kinase TBK1 (Homo sapiens) (UniProt Q9UHD2).
T5 sequence (whole entry): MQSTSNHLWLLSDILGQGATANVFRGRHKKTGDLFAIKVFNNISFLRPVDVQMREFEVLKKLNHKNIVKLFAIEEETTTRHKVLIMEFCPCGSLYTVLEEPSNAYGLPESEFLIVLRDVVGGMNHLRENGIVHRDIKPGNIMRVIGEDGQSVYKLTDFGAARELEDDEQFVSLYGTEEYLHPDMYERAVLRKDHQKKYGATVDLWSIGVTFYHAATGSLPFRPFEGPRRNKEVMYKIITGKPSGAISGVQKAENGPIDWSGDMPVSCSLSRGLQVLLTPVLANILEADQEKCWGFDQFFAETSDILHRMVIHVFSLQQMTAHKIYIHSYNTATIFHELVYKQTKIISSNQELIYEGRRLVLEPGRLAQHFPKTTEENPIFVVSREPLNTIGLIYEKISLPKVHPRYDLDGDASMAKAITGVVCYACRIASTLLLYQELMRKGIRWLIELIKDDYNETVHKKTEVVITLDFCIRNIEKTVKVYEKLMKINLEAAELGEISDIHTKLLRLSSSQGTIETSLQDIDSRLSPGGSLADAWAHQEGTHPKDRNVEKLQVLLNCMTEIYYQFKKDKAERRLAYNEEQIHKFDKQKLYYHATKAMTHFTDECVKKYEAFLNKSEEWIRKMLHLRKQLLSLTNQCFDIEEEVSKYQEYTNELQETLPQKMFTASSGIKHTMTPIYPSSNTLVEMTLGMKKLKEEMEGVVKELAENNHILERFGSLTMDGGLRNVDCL
The following applies: at 1 µM.

Assay [8] deals with T5, Serine/threonine-protein kinase TBK1 (Homo sapiens). The following applies: at 10 µM.

Consider `O=C1Nc2ccccc2/C1=C1/Nc2ccccc2/C1=N\OCCC(O)CO` (stereo not drawn), for which the residual activity in assay [1] amounted to 42%; in assay [2], 36%; in assay [3], 38%; in assay [4], 45%; in assay [5], 70%; in assay [6], 71%. For the same molecule, the residual activity in assay [7] was found to be 9%; in assay [8] it was 1%.
